Bioassay records deposited in PubChem by Broad Institute.
The full list was thinned out, with hits kept by preference.
Tg IFNy HTS: inhibitors of Toxoplasma gondii growth with IFN-gamma; AID 1259416; Toxoplasma gondii growth in IFN-gamma-treated host cells; active compounds read low; 3.8% of 69,000 active; activity change, negative = inhibition, % (test concentration not listed); in the data active means activity change below about -70%, passing the limit was not always enough;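 further: host cells are HeLa cells infected with Toxoplasma gondii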
An asterisk follows results filed as active; i = inactive; ! = not active in a repeat.

SMILES	Tg IFNy HTS
C=C1C2(C(=O)N3CCC(CN4CCCC4=O)CC3)CCC(C2)C1(C)C (stereo not given)	1
O=C(Nc1cnc2ccccc2c1)c1ccc(-n2cnnn2)cc1	294
CC(Cc1cc(=O)n2[nH]cc(-c3ccc(F)cc3)c2n1)n1nnc2ccccc21 (stereo not given)	2
COc1ccc(-n2c(Cc3ccccc3)nnc2SCC(=O)c2ccccc2)cc1	-47
COc1cccc2c1C(=O)c1c(O)c3c(c(O)c1C2=O)C[C@@](O)(C(=O)CO)C[C@@H]3O[C@H]1C[C@H](N)[C@@H](O)[C@H](C)O1	-84*
CCc1nc2ccccc2c(C(=O)NC2CCCCC2)c1C	-5
Cc1ccc2nc(SCC(=O)Nc3ccc(F)cc3)c(C)cc2c1	-26
Cc1ccc(C2c3[nH]c4ccccc4c3CCN2C(=O)c2cccnc2)cc1 (stereo not given)	68
O=C(c1ccco1)N1CCN(C(=O)c2nc(-c3cccc(F)c3)n3c2CCCCC3)CC1	27
COc1ccc(-c2cnc(NC(=O)c3cnn(-c4ccc(F)cc4)c3)n2C)cc1	-11
Cc1ccc(-c2nc(CN3CCN(C(=O)Nc4ccc(C)c(F)c4)CC3)c(C)o2)cc1	-40
O=C(Cc1ccc(F)cc1)N1CCC2(CC1)Nc1ccc(Cl)cc1-n1cccc12	-59
Cc1nn(C)cc1S(=O)(=O)N1CCCC(CN2CCCC2=O)C1 (stereo not given)	32
CC(C)CN1C(=O)CCc2cc(NS(=O)(=O)c3cccc(Cl)c3)ccc21	-80*
CC(=O)Nc1ccc(-c2nc(Cn3cc(C)cn3)c(C)o2)cc1	64
OCC1(CC2CCCCO2)CCN(c2cnc3ccccc3n2)CC1 (stereo not given)	48
Cc1c(C(=O)Cn2cnc3nc4c(cc3c2=O)CC(C)CC4)c2ccccc2n1C (stereo not given)	-18
OC1(c2ccc(Cl)c(C(F)(F)F)c2)CCN(CCCC(c2ccc(F)cc2)c2ccc(F)cc2)CC1	-85*!
COc1cc([C@@H]2c3cc4c(cc3C(OC3OC5COC(C)OC5C(O)C3O)C3OCC(=O)[C@@H]32)OCO4)cc(OC)c1O (stereo not given in full)	-81*
CCC(=O)Nc1ccc2c(c1)OC[C@H](C)N(Cc1ccccc1)C[C@H](C)[C@@H](OC)CN(C)C2=O	173
CCCN1C(=O)CCc2cc(NC(=O)CCOC)ccc21	7
NC(=O)N1CCCC1C(=O)NCc1ccc2[nH]c3c(c2c1)CCCCCC3 (stereo not given)	12
CC(=O)Nc1ccc(S(=O)(=O)N2CCC(Cc3cc(N)nc(C)n3)CC2)cc1	-3
CC(C)CS(=O)(=O)N1CCC2(CC1)CC(CC(=O)NC1CC1)c1ccccc1O2 (stereo not given)	-9
CC(C)Nc1ncnc2c1cnn2-c1ccc(Cl)cc1	-73*
SMILES	Tg IFNy HTS
Cc1ccc(-c2nc(C(=O)N3CCCCCC3)c3n2CCCCC3)cc1	-80*
COc1cc(-c2ccc(=O)[nH]n2)ccc1OC(F)F	-87*
CN1CCN(CCC2CCCCN2)CC1 (stereo not given)	17
FC(F)(F)c1oc(-c2ccccc2Cl)cc1-c1nc(-c2cccs2)no1	-4
O=C(c1ccco1)N1CCc2c([nH]c3ccccc23)C1c1ccc(Cl)cc1 (stereo not given)	-88*
O=C(NCc1ccc(Cl)cc1)c1c(O)c2ccccc2n(-c2ccccc2)c1=O	-124*
CN(C)C(=O)N[C@H]1CN(S(C)(=O)=O)C2CCCOC21 (stereo not given in full)	-7
C[C@@H]1CN([C@@H](C)CO)C(=O)CCCn2nncc2CO[C@H]1CN(C)C(=O)c1cc(-c2ccccc2)on1	93
Cc1ccc2oc(=O)n(CC(=O)NC(Cc3cc(=O)[nH]c(C(C)C)n3)c3ccccc3)c2c1 (stereo not given)	4
CCc1csc(CNC(=O)Cc2nc3ccccc3o2)n1	14
Cc1ccc(S(=O)(=O)Nc2ccc(-c3nc4ccccc4[nH]3)cc2)cc1	-81*
CC(C)N1CCNC(=O)C1CC(=O)N(C)Cc1nc2ccccc2[nH]1 (stereo not given)	-1
Cc1c(C(=O)NC(c2ccc3c(c2)OCCCO3)C(C)C)n[nH]c1-c1cccs1 (stereo not given)	59
Cc1ccc(C2=NC3(CCN(CC(=O)Nc4ccc(C)c(F)c4)CC3)NC2=O)cc1C	4
O=S(=O)(c1ccc(F)c(Cl)c1)N1CCc2nc(-c3ccccc3)sc2C1	16
CO[C@H]1CN(C)C(=O)c2cc(NC(=O)C3CCCCC3)ccc2OC[C@@H](C)N(Cc2cccnc2)C[C@H]1C	69
Cc1ccc(C(=O)N2CCC3OCCCC3(COCC3CC3)C2)cn1 (stereo not given)	13
Cn1c(C#N)ccc1-c1ccc2c(c1)C(C)(C)OC(=S)N2	-83*
CC(=O)Nc1cccc(-c2ccccc2-c2nnc(C)s2)c1	-23
Cc1nn(CC(=O)N2CCCC(C)C2)c(=O)c2nc(-c3ccccc3)sc12 (stereo not given)	-27
O=C(c1cn(-c2ccccc2)nn1)N1CCCC(c2nc3ccccc3[nH]2)C1 (stereo not given)	-19
COc1ccc2c(c1)NC1(CCN(C(=O)c3ccc(Br)o3)CC1)c1cccn1-2	-79*
Cc1cc(=O)oc2c(CN(C)C)c(O)ccc12	-2
CCc1cnc(N2[C@H](C#N)[C@@H](c3ccc(C#Cc4ccccc4F)cc3)[C@H]2CO)s1	-75*
Cc1ccc2c(c1)c(CNC(C)CCn1cccn1)nn2C (stereo not given)	-7
SMILES	Tg IFNy HTS
CC(=O)N1Cc2cncn2CC(COCC(=O)N2CCCC2)C1 (stereo not given)	-3
CC(C)c1cc(CN(C)C(=O)CCc2nc3ccccc3[nH]c2=O)on1	13
Cc1cc(C(F)F)nn1CC(=O)N1C2CCC1CC(O)(Cn1ccc3ccncc31)C2 (stereo not given)	-23
CCc1nc(SCC(=O)NCc2ccc3c(c2)OCO3)n[nH]1	-44
O=C(O)CCC(=O)Nc1ccc(S(=O)(=O)N2CCCC2)cc1	151
NC(=O)c1[nH]c(C2CCCN(C(=O)COc3ccccc3)C2)nc1-c1ccccc1 (stereo not given)	-23
Cc1cnc(-c2ccc(C(C)N3CCOCC3)cc2)c(Cl)c1 (stereo not given)	18
CN1CC2(CCN(C(=O)c3cccc4cc[nH]c34)C2)OC1=O (stereo not given)	-6
O=C1OCCCN1CCn1ccnc1-c1ccc(C2CCCCO2)o1 (stereo not given)	7
COC(=O)CC(=O)c1cc(C(F)(F)F)nn1C	24
C[C@]12CC[C@@H]3c4ccc(O)cc4CC[C@H]3[C@@H]1CC[C@@H]2OC(=O)CCC(=O)O	1
CN(C)C(=O)CNC(=O)c1cc(-c2cnc(N3CCOCC3)nc2)cn1CC1CC1	43
CCC(CC)C(=O)N1CCCC1c1c(-c2ccnc(N3CCCC3)n2)cnn1C (stereo not given)	5
